Data taken from the supplement of paper PMC12350171.
Where a name gives a salt, the structure may show the parent alone. Unmarked numbers belong to inactive results.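 Rule for the calls: active = normalised median growth AUC below 0.1 of DMSO control; inactive = AUC 0.1 or higher.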

Tests used:
Test in all cases: growth AUC normalised to DMSO control (median) (fraction of control); higher = less growth inhibition, active = hit call of the paper
Conditions in all cases: 20 µM
[1] = system: P. vulgatus RND KO
Procedure, shortened: (§1)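 In 96-well plates of mGAM seeded at OD578 0.01, strains that had been passaged twice overnight without oxygen were exposed to approved-drug library compounds at 20 μM with 1% DMSO. Hourly OD578 readings were taken for 24 h in an anaerobic incubator. The trapezoidal-rule area under the curve, with curves truncated at entry into stationary phase, was expressed relative to same-plate vehicle wells as the median of three biological replicates.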

[2] = system: P. vulgatus WT
Procedure, shortened: as §1

[3] = system: S. enterica typhimurium WT
Procedure, shortened: as §1

[4] = system: S. enterica typhimurium tolC KO
Procedure, shortened: as §1
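Note: active when median AUC fell below 0.1.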

Compound | growth AUC normalised to DMSO control [1] | growth AUC normalised to DMSO control [2] | growth AUC normalised to DMSO control [3] | growth AUC normalised to DMSO control [4]
COc1cc(NS(=O)(=O)c2ccc(N)cc2)ncn1 [Sulfamonomethoxine] | 1.02 | 0.976 | 0.955 | 0.974
CC(C)Cc1ccc(C(C)C(=O)OCc2ccccn2)cc1 (centres undefined) [Ibuprofen Piconol] | 1 | 1.05 | 0.999 | 0.875
CO[C@@H]1[C@@H](O[C@@H]2O[C@H](C)[C@@H](O[C@H]3C[C@@](C)(O)[C@@H](O)[C@H](C)O3)[C@H](N(C)C)[C@H]2O)[C@@H](CC=O)C[C@@H](C)[C@@H](O[C@H]2CC[C@H](N(C)C)[C@@H](C)O2)/C=C/C=C/C[C@@H](C)OC(=O)C[C@H]1OC(C)=O [Acetyl spiramycin] | 0.0119 (active) | 0.00707 (active) | 0.991 | 0.65
O=C1[C@H](CC[C@H](O)c2ccc(F)cc2)[C@@H](c2ccc(O)cc2)N1c1ccc(F)cc1 [Ezetimibe] | 0.901 | 0.918 | 1 | 0.828
Cc1cccc(C)c1OCC(=O)N[C@@H](Cc1ccccc1)[C@@H](O)C[C@H](Cc1ccccc1)NC(=O)[C@H](C(C)C)N1CCCNC1=O [Lopinavir] | 1.06 | 1.07 | 1.01 | 1.01
CCCSS/C(CCO)=C(/C)N(C=O)Cc1cnc(C)nc1N [Prosultiamine] | 1.09 | 1.06 | 0.997 | 1.02
CN1CC(=O)N2[C@H](c3ccc4c(c3)OCO4)c3[nH]c4ccccc4c3C[C@@H]2C1=O [Tadalafil] | 0.919 | 0.845 | 0.996 | 0.981
COC(=O)N/N=C/c1c[n+]([O-])c2ccccc2[n+]1[O-] [Carbadox] | 0.0197 (active) | 0.0112 (active) | 0.558 | 0.591
Cc1nc2n(c(=O)c1CCN1CCC(c3noc4cc(F)ccc34)CC1)CCCC2O (centres undefined) [Paliperidone] | 0.976 | 0.958 | 0.997 | 0.985
CC(C)(C)c1ccc(C(=O)CCCN2CCC(OC(c3ccccc3)c3ccccc3)CC2)cc1 [Ebastine] | 0.999 | 1.01 | 1.01 | 0.97
CCCC(CCC)C(=O)O[C@H]1C[C@H]2CC[C@@H](C1)[N+]2(C)C [Anisotropine Methylbromide] | 1.09 | 1.12 | 0.997 | 0.994
CSc1nc2cc(Cl)c(Oc3cccc(Cl)c3Cl)cc2[nH]1 [Triclabendazole] | 0.0625 (active) | 0.129 | 0.991 | 0.0431 (active)
Cc1ccc(=O)n(-c2ccccc2)c1 [Pirfenidone] | 0.932 | 0.875 | 1 | 1
N#Cc1ccc(Oc2ccc3c(c2)COB3O)cc1 [Crisaborole] | 1 | 1.02 | 1.01 | 1.02
CC#CCn1c(N2CCC[C@@H](N)C2)nc2c1c(=O)n(Cc1nc(C)c3ccccc3n1)c(=O)n2C [Linagliptin] | 0.987 | 1.02 | 1 | 0.98
CCOC(=O)c1c(N)sc2c1CCN(Cc1ccccc1)C2 [Tinoridine hydrochloride] | 0.91 | 0.852 | 0.989 | 0.969
COc1nc(N)nc2c1ncn2[C@@H]1O[C@H](CO)[C@@H](O)[C@@H]1O [Nelarabine] | 0.98 | 0.981 | 0.997 | 0.981
N[C@@H](C(=O)N[C@@H]1C(=O)N2C(C(=O)O)=C(Cl)CC[C@H]12)c1ccccc1 [Loracarbef] | 0.00871 (active) | 0.00996 (active) | 0.018 (active) | 0.0264 (active)
CN(C)CCc1c[nH]c2ccc(Cn3cncn3)cc12 [Rizatriptan benzoate] | 1.02 | 1.03 | 1 | 0.994
C[C@H](CCc1ccccc1)NC[C@H](O)c1ccc(O)c(C(N)=O)c1 [Dilevalol] | 1.02 | 1.05 | 0.996 | 1.01
CC(=O)Nc1ccccc1 [Acetanilide] | 0.993 | 1 | 0.997 | 1.01
Oc1c(Br)cc(Br)c2cccnc12 [Broxyquinoline] | 0.294 | 0.0591 (active) | 0.986 | 0.561
Cc1c(O)c(=O)ccn1C [Deferiprone] | 0.978 | 0.993 | 1 | 1

Compound | growth AUC normalised to DMSO control [1] | growth AUC normalised to DMSO control [2] | growth AUC normalised to DMSO control [3] | growth AUC normalised to DMSO control [4]
O=C(Cn1cnnn1)N[C@@H]1C(=O)N2C(C(=O)O)=C(CSc3nncs3)CS[C@H]12 [Ceftezole] | 0.00781 (active) | 0.00376 (active) | 0.0119 (active) | 0.00306 (active)
NC(=O)c1cn(Cc2c(F)cccc2F)nn1 [Rufinamide] | 0.994 | 0.963 | 1 | 1
CCN1CC(CCN2CCOCC2)C(c2ccccc2)(c2ccccc2)C1=O (centres undefined) [Doxapram hydrochloride] | 1.05 | 1.03 | 1.02 | 0.996
CC=CC1=C(C(=O)O)N2C(=O)[C@@H](NC(=O)[C@H](N)c3ccc(O)cc3)[C@H]2SC1 [Cefprozil] | 1.45 | 1.42 | 1.01 | 0.983
CC1(C)O[C@@H]2C[C@H]3[C@@H]4CCC5=CC(=O)C=C[C@]5(C)[C@H]4[C@@H](O)C[C@]3(C)[C@]2(C(=O)CO)O1 [Desonide] | 0.783 | 0.993 | 0.996 | 1
CO/N=C(\C(=O)N[C@@H]1C(=O)N2C(C(=O)[O-])=C(C[n+]3ccn4ncccc43)CS[C@H]12)c1nsc(N)n1 [Cefozopran hydrochloride] | – | 0.128 | 0.0996 (active) | 0.1
CC/C=C(\C(=O)N[C@@H]1C(=O)N2C(C(=O)OCOC(=O)C(C)(C)C)=C(COC(N)=O)CS[C@H]12)c1csc(N)n1 [Cefcapene pivoxil hydrochloride monohydrate] | – | – | 1.03 | 0.159
CC1(C)S[C@@H]2[C@H](NC(=O)[C@H](N)c3ccccc3)C(=O)N2[C@H]1C(=O)O [Ampicillin sodium salt] | – | – | 0.773 | 0.112
Cn1nnnc1SCC1=C(C(=O)O)N2C(=O)[C@@H](NC(=O)[C@H](O)c3ccccc3)[C@H]2SC1 [Cefamandole sodium salt] | 0.204 | – | 0.0103 (active) | 0.00496 (active)
NC(=O)OCC(COC(N)=O)c1ccccc1 [Felbamate] | 1 | 1.04 | 0.999 | 1
COc1cc(C(=O)N2CCOCC2)cc(OC)c1OC [Trimetozine] | 1.01 | 1.01 | 0.996 | 0.991
Nc1nc(/C(=C/CC(=O)O)C(=O)N[C@@H]2C(=O)N3C(C(=O)O)=CCS[C@H]23)cs1 [Ceftibuten] | – | 0.58 | 0.746 | –
Cn1c([N+](=O)[O-])cnc1COC(N)=O [Ronidazole] | 0.0102 (active) | 0.00777 (active) | 0.999 | 0.923
COc1cccc(OC)c1C(=O)N[C@@H]1C(=O)N2[C@@H]1SC(C)(C)[C@@H]2C(=O)O [Methicillin sodium] | – | 0.708 | 0.99 | 0.482
CO/N=C(\C(=O)N[C@@H]1C(=O)N2C(C(=O)OC(C)OC(C)=O)=C(COC(N)=O)CS[C@H]12)c1ccco1 (some centres undefined) [Cefuroxime axetil] | – | 0.664 | 1.1 | –
CN1CCN(c2c(F)cc3c(=O)c(C(=O)O)cn4c3c2OCN4C)CC1 [Marbofloxacin] | 0.0125 (active) | 0.0111 (active) | 0.00445 (active) | 0.00216 (active)
CC(=O)OCC(=O)[C@@]1(O)CC[C@H]2[C@@H]3CCC4=CC(=O)C=C[C@]4(C)[C@@]3(F)[C@@H](O)C[C@@]21C [Isoflupredone acetate] | 1.03 | 0.986 | 1 | 0.98
COCC1=C(C(=O)OC(C)OC(=O)OC(C)C)N2C(=O)[C@@H](NC(=O)/C(=N\OC)c3csc(N)n3)[C@H]2SC1 (some centres undefined) [Cefpodoxime proxetil] | – | – | 0.853 | 0.338
O=C1c2cccc3c2[C@H](CCC3)CN1[C@@H]1CN2CCC1CC2 [Palonosetron hydrochloride] | 0.973 | 1 | 1 | 0.998
C/C(O)=C(\C#N)C(=O)Nc1ccc(C(F)(F)F)cc1 [Teriflunomide] | 0.969 | 0.982 | 1 | 0.88
Nc1nc2[nH]cnc2c(=S)[nH]1 [Tioguanine] | 1.01 | 1 | 0.907 | 0.876
CC[N+]1(CC)CCC(=C(c2ccccc2)c2ccccc2)C1C (centres undefined) [Prifinium Bromide] | 0.997 | 0.989 | 1 | 0.935
COC(=O)C1=C(C)NC(C)=C(C(=O)OCCN2CCN(C(c3ccccc3)c3ccccc3)CC2)C1c1cccc([N+](=O)[O-])c1 (centres undefined) [Manidipine Dihydrochloride] | 1.03 | 1.02 | 0.999 | 1.02

Compound | growth AUC normalised to DMSO control [1] | growth AUC normalised to DMSO control [2] | growth AUC normalised to DMSO control [3] | growth AUC normalised to DMSO control [4]
CC(COc1ccccc1)NN (centres undefined) [Phenoxypropazine dihydrochloride] | 1.07 | 1.08 | 1.01 | 0.994
Cn1c(=O)cc(N2CCC[C@@H](N)C2)n(Cc2ccccc2C#N)c1=O [Alogliptin benzoate] | 0.981 | 0.971 | 0.991 | 0.992
CC(C(=O)O)c1ccc(N2CC=CC2)c(Cl)c1 (centres undefined) [Pirprofen] | 1.08 | 1.06 | 1 | 1
CC(C)(C)C(=O)C(Oc1ccc(Cl)cc1)n1ccnc1 (centres undefined) [Climbazole] | 0.968 | 0.984 | 0.993 | 0.953
CN(C)CCc1c[nH]c2ccc(C[C@H]3COC(=O)N3)cc12 [Zolmitriptan] | 0.971 | 0.964 | 1 | 1
CC(=O)Oc1cc2c(s1)CCN(C(C(=O)C1CC1)c1ccccc1F)C2 (centres undefined) [Prasugrel] | 1.06 | 1.07 | 1.03 | 1.01
CCN1/C(=C/C=C/C=C/c2sc3ccccc3[n+]2CC)Sc2ccccc21 [Dithiazanine iodide] | – | 1.02 | 1 | 0.695
COc1ccc(C2C(=O)c3ccccc3C2=O)cc1 [Anisindione] | 1 | 1 | 0.973 | 0.749
Cc1cc(O)c(C(=O)N[C@@H](C(=O)N[C@@H]2C(=O)N3C(C(=O)O)=C(CSc4nnnn4C)CS[C@H]23)c2ccc(O)cc2)cn1 [Cefpiramide] | 0.0197 (active) | 0.0147 (active) | 0.121 | 0.0047 (active)
C=C1CC[C@H](O)C/C1=C/C=C1\CCC[C@]2(C)[C@@H]([C@H](C)CCCC(C)C)CC[C@@H]12 [Cholecalciferol] | 1.05 | 1.07 | 0.999 | 0.982
COc1ccc(CNc2nc(N3CCC[C@H]3CO)ncc2C(=O)NCc2ncccn2)cc1Cl [Avanafil] | 1 | 1.03 | 1.01 | 0.962
COc1cc2c(cc1OC)CC(=O)N(CCCN(C)C[C@H]1Cc3cc(OC)c(OC)cc31)CC2 [Ivabradine hydrochloride] | 1 | 0.997 | 1.01 | 0.965
O=C1[C@@H]2[C@H]3CC[C@H](C3)[C@@H]2C(=O)N1CCCCN1CCN(c2ncccn2)CC1 [Tandospirone] | 1.07 | 1.05 | 1.01 | 0.996
O=C(O)C1CSCN1 (centres undefined) [Timonacic] | 0.993 | 0.999 | 0.998 | 0.998
O=C1Nc2ccccc2C1(c1ccc(O)cc1)c1ccc(O)cc1 [Oxyphenisatin] | 1.04 | 1.04 | 0.994 | 0.99
CC(C)OC(=O)C(C(=O)OC(C)C)=C1SC=CS1 [Malotilate] | 0.988 | 0.977 | 1 | 0.899
NC(=O)[C@@H]1CCCN1C(=O)[C@H](Cc1c[nH]cn1)NC(=O)[C@@H]1CCC(=O)N1 [Thyrotropin-Releasing Hormone] | 1.05 | 1.04 | 0.996 | 1.01
CC(=O)[C@@]12O[C@](C)(c3ccccc3)O[C@@H]1C[C@H]1[C@@H]3CCC4=CC(=O)CC[C@]4(C)[C@H]3CC[C@@]12C [Algestone acetophenide] | 0.955 | 0.983 | 1 | 0.993
O=C1OC(c2ccc(O)cc2)(c2ccc(O)cc2)c2ccccc21 [Phenolphthalein] | 0.979 | 0.994 | 1.02 | 0.524
NC(=O)c1cc[n+](CC2=C(C(=O)O)N3C(=O)[C@@H](NC(=O)C(c4ccccc4)S(=O)(=O)[O-])[C@H]3SC2)cc1 (some centres undefined) [Cefsulodin Sodium Salt Hydrate] | – | – | 0.995 | 0.986
CO/N=C(\C(=O)N[C@@H]1C(=O)N2C(C(=O)OCOC(=O)C(C)(C)C)=C(/C=C\c3scnc3C)CS[C@H]12)c1csc(N)n1 [Cefditoren Pivoxil] | – | – | 0.905 | 0.387
CC(C)CN(C[C@@H](O)[C@H](Cc1ccccc1)NC(=O)O[C@H]1CCOC1)S(=O)(=O)c1ccc(N)cc1 [Amprenavir] | 1.01 | 1.06 | 0.995 | 0.995
